# Hits are enriched below; roughly 5.3% of the tested compounds scored in any of these assays.
# Tau FP inhib = qHTS for Inhibitors of Tau Fibril Formation, Fluorescence Polarization. Microtubule-associated protein tau (Homo sapiens), P10636. actives 0.39% (n = 280,000). K18 P301L tau heparin fibrillization, Alexa594 FP, 6 h. AID 1468, 2008. Potency, µM (titrated, usually from 57.7 µM), without a hit: top-dose activity, negative = inhibition, actives largely listed as inhibitors; note: potency is the fitted concentration of half-maximal effect; nearly all actives have a fitted effect of over 55% in size
# Target sequence (P10636 561-689 P618L limits assumed): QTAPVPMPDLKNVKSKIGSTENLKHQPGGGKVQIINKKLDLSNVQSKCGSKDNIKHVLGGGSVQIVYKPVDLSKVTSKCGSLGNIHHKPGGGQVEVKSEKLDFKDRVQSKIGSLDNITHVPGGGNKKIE
#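 Steps: dispense K18 P301L tau (15 uM plus 0.24 uM Alexa 594 tracer, final) in pH 7 sodium acetate; add compound; add heparin (20 uM final); incubate 6 hr, 37 C; add ThT (30 uM final); after 1 hr ambient, read FP.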
# FBPA coupling cs = qHTS Assay for Inhibitors of Fructose-1,6-bisphosphate Aldolase from Giardia Lamblia: Coupling assay counterscreen; activity change, negative = inhibition, % at 58.2 µM, hits read low; actives 0.67% (n = 290,000); coupling enzyme system counterscreen, AmpLite Red fluorescence; in the data active = activity change below about -30%
#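 Counterscreen of the coupled detection system alone, without aldolase: glyceraldehyde-3-phosphate coupling enzymes plus AmpLite Red readout. Compounds at 57.5 uM final, 10 min RT preincubation, 20 min RT reaction, fluorescence 525/598 nm.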
# JMJD2E inh = qHTS Assay for Inhibitors of Human Jumonji Domain Containing 2E (JMJD2E). Potency, µM (titrated, usually from 57.1 µM), for inactives: top-dose activity change, negative = inhibition, actives largely listed as inhibitors. Lysine-specific demethylase 4E (Homo sapiens), B2RXH2. actives 1.6% (n = 230,000). JMJD2E catalytic domain, FDH-coupled NADH fluorescence (FDH is formaldehyde dehydrogenase);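 note: potency is the fitted concentration of half-maximal effect; 0% = wells with enzyme and -100% = buffer wells without enzyme; nearly all actives have a fitted effect of over 50% in size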
# Target sequence (B2RXH2 1-337 limits assumed): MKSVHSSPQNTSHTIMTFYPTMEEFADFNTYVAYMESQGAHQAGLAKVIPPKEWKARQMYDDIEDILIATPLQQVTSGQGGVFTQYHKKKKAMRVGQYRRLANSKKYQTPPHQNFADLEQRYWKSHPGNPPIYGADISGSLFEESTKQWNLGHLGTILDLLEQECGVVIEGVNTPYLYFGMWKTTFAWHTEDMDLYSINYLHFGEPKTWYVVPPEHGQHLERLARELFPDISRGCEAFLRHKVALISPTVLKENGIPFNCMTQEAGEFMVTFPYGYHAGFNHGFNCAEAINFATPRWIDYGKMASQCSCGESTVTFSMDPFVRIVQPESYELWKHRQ
# Tau ThT inhib = qHTS for Inhibitors of Tau Fibril Formation, Thioflavin T Binding; actives 2.1% (n = 270,000); recombinant tau K18 P301L, heparin-induced fibrillization, ThT fluorescence; Microtubule-associated protein tau (Homo sapiens), P10636; AID 1460, 2008; Potency, µM (doses to about 57.4 µM), inactives show top-dose activity, negative = inhibition, usual class: inhibitors; note: potency is the fitted concentration of half-maximal effect; nearly all actives have a fitted effect of over 55% in size
#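 Tau K18 P301L fragment (15 uM unlabeled plus 0.24 uM Alexa 594-labeled) in 100 mM sodium acetate pH 7 with compound, fibrillization induced by 20 uM heparin for 6 hr at 37 C. Thioflavin T (30 uM) added, fluorescence read after 1 hr (ex 450, em 510 nm).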
# Sfp inh = qHTS Assay for Inhibitors of Bacillus subtilis Sfp phosphopantetheinyl transferase (PPTase); Biochemical Sfp PPTase activity, qHTS; Potency, µM, for the others: largest response in the series, negative = inhibition, most hits filed as inhibitors; actives 3.5% (n = 310,000); 4'-phosphopantetheinyl transferase ffp (Bacillus subtilis), Q9F4F7;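 note: the enzyme is Sfp with the accession as filed and its product quenches rhodamine fluorescence; potency is the fitted concentration of half-maximal effect; 0% = enzyme reaction without inhibitor and -100% = no enzyme wells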
#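 With Hepes-Na pH 7.6 buffer containing 10 mM MgCl2, Sfp (15 nM) modified BHQ-2-YbbR (12.5 uM) using rhodamine-CoA (5 uM). Two reads 30 minutes apart at 525/598 nm yielded each well's rate.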
# Tau fluor cs = Counterscreen qHTS for Inhibitors of Tau Fibril Formation, Fluorescence Polarization | tau K18 P301L (four-repeat tau fragment) Alexa594 fluorescence, heparin fibrillization | Potency, µM (highest dose often 57.7 µM), without a hit: at the highest dose activity change, negative = decrease | actives 0.93% (n = 280,000); note: potency is the fitted concentration of half-maximal effect; nearly all actives have a fitted effect of over 55% in size
#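 Human K18 P301L tau (15 uM unlabeled plus 0.24 uM Alexa 594-labeled, final) in 100 mM sodium acetate pH 7 was mixed with compound and 20 uM heparin and incubated 6 hr at 37 C.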
# The depositor's hits bear a star; ? = inconclusive; . = not tested or not shown; [ ] = dose if it differs, or a comment. Unless noted, calls come from the whole dose curve; as a rule, active = well fitted curve in the direction sought with a large enough effect; inconclusive = small, poorly fitted or top-dose-only effect, or another doubt; inactive = no such curve, though single readings can be large; an effect the other way counts as inactive or inconclusive. Unless noted, % is set by controls: 0 for no effect and ±100 for the full control effect.
SMILES,Tau FP inhib,FBPA coupling cs,JMJD2E inh,Tau ThT inhib,Sfp inh,Tau fluor cs
CSc1nnc(N2C(=O)C(O)=C(C(=O)c3ccco3)C2c2cccc(Cl)c2)s1 (centres undefined),.,.,.,.,6.3µM*,.
N#CCN1CCC(c2cc(-c3ccco3)n[nH]2)CC1,1%,-28,-28%,?,11µM*,-9%
Cc1ccc(C)c(NC(=S)NCc2ccc3[nH]c4c(c3c2)CCCC4)c1,?,1,-6%,?,-7%,13µM*[quencher]
Cc1nc2cnc(N3CCOCC3)nc2n(CCc2ccccc2)c1=O,.,2,.,.,20%,.
CC(C)=CCC/C(C)=C/CC/C(C)=C/CSCC(=O)O,11%,-2,-5%,?,-8%,4%
Cc1ccc(/C=C/C(=O)c2ccccc2)cc1,?,-2,2%,?,-4%,-2%
Oc1ccc(Nc2nc(-c3ccc(Cl)cc3)cs2)cc1,?,0,-23%,4µM*,-20%,7.9µM*[quencher]
Cc1noc(C)c1S(=O)(=O)Nc1ccccc1Oc1ccccc1,6%,-10,-25%,-9%,1%,-20%
COc1ccc(N2CCN(C(=O)c3cc(S(=O)(=O)N4CCCCCC4)cn3C)CC2)cc1,13%,.,.,3%,.,-5%
N#C/C(=C/c1ccc(C(=O)O)cc1)C(=O)Nc1ccccc1,-2%,-1,-18%,-7%,?,0%
O=C(Nc1nc(-c2ccc3ccccc3c2)cs1)C1CCN(S(=O)(=O)c2cccs2)CC1,?,0,18µM*,10%,-12%,-1%
CCn1nc(C)cc1-c1nnc(SCC(=O)Nc2ccccc2)n1CCCOC,-2%,0,10%,.,-4%,-1%
CCc1ccccc1NC(=O)COc1ccc2c(=O)c(Oc3cc(C)ccc3C)coc2c1,8%,3,12%,3%,45µM*,0%
Nc1[nH]n(-c2ccccc2)c(=O)c1N=Nc1ccccc1[N+](=O)[O-],-2%,-1,1%,?,-3%,?
COc1cccc(C(=S)N2CCCC2)c1OC,.,-2,.,.,50µM*,.
COc1cccc(NC(=S)/C(=C(\[O-])c2ccc(C)c([N+](=O)[O-])c2)[n+]2ccccc2)c1,6%,-13,-1%,?,56µM*,?
O=C(Cc1ccccc1)NNC(=O)c1cnccn1,-3%,3,-12%,2%,35µM*,5%
COC(=O)CC1Oc2ccccc2-n2cc(-c3ccc(Cl)cc3)nc21 (centres undefined),-13%,.,.,5%,.,-14%
C=C1c2cccc(O)c2C(O)=C2C(=O)[C@]3(O)C(O)=C(C(N)=O)C(=O)C(N(C)C)C3C(O)C12 (some centres undefined),-5%,-5,8.9µM*,?,-45%,-20%
Cn1cnnc1SCc1ccccc1,-5%,3,0%,0%,0%,1%
CCC(C)C(=O)Nc1nnc(-c2cccs2)s1 (centres undefined),0%,-1,?,2%,50µM*,1%
O=[N+]([O-])c1cc(Cl)ccc1NCCNS(=O)(=O)c1ccccc1,4%,-1,7%,13µM*,-6%,?
Cc1c(CC(=O)O)c(=O)oc2c(C)c3occ(-c4ccc(F)cc4)c3cc12,.,1,.,.,35µM*,.
N#CC1=C(N)n2c(s/c(=C\c3cccs3)c2=O)=C(C#N)C1c1cccs1 (centres undefined),-7%,-4,?,?,45µM*,-28%
Cc1cc(NS(=O)(=O)c2ccc(NC(=S)NC(=O)c3cccnc3)cc2)no1,1%,7,7%,3%,-5%,3%
SMILES,Tau FP inhib,FBPA coupling cs,JMJD2E inh,Tau ThT inhib,Sfp inh,Tau fluor cs
N#CC1=C(Nc2ccccc2Cl)SC(c2ccccc2O)NC1=O (centres undefined),32µM*,13,?,?,13µM*,-25%
Cc1cc(SCC(=O)NCc2ccc(Cl)cc2)nc(=O)[nH]1,-1%,.,.,-4%,.,-4%
Cc1cc(O)c(C(c2ccccc2)N2CCN(c3ccccc3)CC2)c(=O)n1Cc1ccco1 (centres undefined),-10%,.,.,?,.,-1%
Cc1sc2nc(CSc3ccc([N+](=O)[O-])c(C(F)(F)F)c3)[nH]c(=O)c2c1C,1%,1,-8%,9%,56µM*,8%
COc1ccc(CCNC(=O)Cn2c(=O)n(Cc3ccco3)c(=O)c3ccc(Cl)cc32)cc1OC,-14%,1,1%,-4%,?,-20%
CCC(=O)Nc1sc(Cc2ccccc2)c(C)c1C(N)=O,-7%,4,?,-18%,?,-26%
CC(C)NC(=O)c1cc(-c2ccco2)nn1-c1ccc(Cl)cc1,0%,.,-26%,?,10µM*,-16%
Cc1ccc(/C=C(/C#N)C(=O)NC(C)c2ccccc2)o1 (centres undefined),4%,-3,?,-2%,22µM*,11%
CC(C)Cn1[nH]c2c3c(ccc2c1=O)C(=O)c1ccccc1C3=O,4%,-30*,11%,14µM*,-3%,?
CCOc1ccccc1NC(=O)Nc1nnc(N2CCCC(C)C2)s1 (centres undefined),7%,.,.,1%,.,1%
COc1ccc(Br)c(OC)c1C(=O)NC(=O)Nc1nc(C)cc(C)n1,-5%,-31*,5%,-6%,18%,-5%
COc1cc(-c2ccno2)ccc1S(=O)(=O)N1CCN(c2cccc(Cl)c2)CC1,-18%,.,.,?,.,?
Cc1cccc(NC(=O)c2cn(-c3ccccc3)nc2-c2ccccc2)c1C,0%,.,.,-2%,.,0%
Cc1snc(SCC(=O)c2ccc(F)cc2)c1C#N,8%,1,-9%,-15%,4%,-17%
COCCNC(=O)CSc1nc2cc3c(cc2c(=O)n1Cc1ccc(C(=O)NCCc2ccc(OC)c(OC)c2)cc1)OCO3,9%,.,.,?,.,?

# Source: PubChem BioAssay
